Measurements taken from PubChem BioAssay (EPA / NIEHS).
Several values for one entry are separate records, joined by “and”; a condition that tells them apart may be missing. Equal entries are not always repeated. A structure can be active in one record and inactive in another. Activity calls are given as the source filed them. How the source made its calls: active means hit-call score of the fitted dose curve at least 0.9, where 1 is the maximum; inactive means score below 0.9.

How the values were obtained:
[1] = ATG_GLI_CIS: Attagene CIS-FACTORIAL HepG2 Assay for human Zinc Finger Protein GLI1 (AID 2282945); conditions: HepG2, Attagene cis-factorial reporter mRNA, GLI element; actives raise or lower the signal
How it was run: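 Bidirectional curve fits relative to DMSO, using reporter mRNA levels from RT-PCR plus capillary electrophoresis. Cells were HepG2 transiently carrying cis-regulated reporter constructs, harvested 24 h after dosing.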

[2] = ATG_GRE_CIS: Attagene CIS-FACTORIAL HepG2 Assay for human Glucocorticoid Response Elements (GRE) (AID 2282947); conditions: HepG2 GRE cis-reporter, Attagene multiplex mRNA; actives raise or lower the signal
How it was run: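 Multiplexed cis-reporter mRNA induction, HepG2, 24 h post-dose. RT-PCR, FAM-labelled, HpaI-digested amplicons by CE. Bidirectional fit vs DMSO.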

[3] = ATG_ISRE_CIS: Attagene CIS-FACTORIAL HepG2 Assay for human Interferon Regulatory Factor 1 (IRF1) binding to an Interferon-Stimulated Response Element (ISRE) (AID 2282948); conditions: HepG2 ISRE cis-reporter (Attagene), mRNA transcription readout; actives raise or lower the signal
How it was run: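 Uses HepG2 liver cells transfected with cis-regulated reporters and measures mRNA 24 h post-dosing through RT-PCR, primer-extension labelling and capillary electrophoresis, with DMSO as negative control.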

[4] = ATG_M_32_CIS: Attagene CIS-FACTORIAL HepG2 Assay for M32 Transcription Factor (Internal Marker) (AID 2282949); conditions: HepG2 Attagene cis-factorial M32 reporter, mRNA; actives raise or lower the signal;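 further: background control marker of the multiplexed CIS panel rather than a real target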
How it was run: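 Using DMSO as baseline, bidirectional curve fits were applied to reporter mRNA signals. These came from transiently transfected HepG2 cells exposed for 24 h, with RNA analysed by RT-PCR, FAM primer extension, HpaI digestion and CE.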

[5] = ATG_M_06_CIS: Attagene CIS-FACTORIAL HepG2 Assay for M06 Transcription Factor (Internal Marker) (AID 2282950); conditions: HepG2 Attagene CIS-FACTORIAL M06 internal marker reporter; actives raise or lower the signal
How it was run: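 Cells (HepG2, transiently carrying cis-driven reporter units) receive chemical for 24 h before RNA isolation. Reporter cDNA is PCR-amplified, FAM-labelled by primer extension, HpaI-digested and sized on a capillary analyser.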

[6] = molecular target: Hypoxia-inducible factor 1-alpha (Homo sapiens) (UniProt Q16665); assay: ATG_HIF1a_CIS: Attagene CIS-FACTORIAL HepG2 Assay for human Hypoxia Inducible Factor 1 (HIF1A) (AID 2282951); conditions: HepG2 Attagene cis-factorial HIF1a reporter transcription; actives raise or lower the signal
How it was run: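 Fluorescence intensity of capillary-separated, 6-FAM-labelled reporter amplicons gives mRNA induction in HepG2 cells carrying transfected cis-promoter reporter units; cells exposed 24 h, responses fitted up or down from DMSO.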

[7] = molecular target: Hepatocyte nuclear factor 6 (Homo sapiens) (UniProt Q9UBC0); assay: ATG_HNF6_CIS: Attagene CIS-FACTORIAL HepG2 Assay for human Hepatocyte Nuclear Factor 6 (HNF6) (AID 2282952); conditions: HepG2 Attagene cis-factorial HNF6 reporter transcription; actives raise or lower the signal
How it was run: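 Twenty-four-hour chemical treatment of reporter-transfected HepG2 cells precedes RNA isolation, DNase-treated reverse transcription and PCR of reporter sequences. Labelled fragments are sized by capillary electrophoresis and fitted bidirectionally versus DMSO.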

[8] = ATG_MRE_CIS: Attagene CIS-FACTORIAL HepG2 Assay for human Metal Responsive Element (MRE) (AID 2282954); conditions: HepG2 MRE cis-reporter transcription, Attagene multiplex; actives raise or lower the signal
How it was run: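 Multiplexed cis-reporter assay in human HepG2 liver cells, 24 h incubation with test chemical. Reporter transcripts measured by RT-PCR and capillary electrophoresis; values from bidirectional curve fitting versus DMSO.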

[9] = ATG_PBREM_CIS: Attagene CIS-FACTORIAL HepG2 Assay for human Phenobarbital-responsive Enhancer Module (PBREM) (AID 2282955); conditions: HepG2 PBREM cis-reporter, Attagene multiplexed transcription; actives raise or lower the signal
How it was run: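 Cells were transfected with cis-element reporter units and treated for 24 h, after which RNA was extracted and reporter transcripts measured by RT-PCR and capillary electrophoresis.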

[10] = molecular target: Paired box protein Pax-6 (Homo sapiens) (UniProt P26367); assay: ATG_Pax6_CIS: Attagene CIS-FACTORIAL HepG2 Assay for human Paired Box 6 (PAX6) (AID 2282956); conditions: HepG2 CIS-FACTORIAL PAX6 reporter transcription, RNA readout; actives raise or lower the signal
How it was run: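 DMSO-referenced bidirectional fits of reporter mRNA fluorescence; HepG2 with transient cis-promoter MRTUs, 24 h post-dose, RT-PCR plus capillary electrophoresis detection.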

[11] = ATG_PXRE_CIS: Attagene CIS-FACTORIAL HepG2 Assay for human Pregnane X Receptor Element (PXRE) (AID 2282957); conditions: HepG2 Attagene CIS-FACTORIAL PXRE reporter, mRNA; actives raise or lower the signal
How it was run: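 Bidirectional activity, baselined to DMSO, derived from reporter mRNA fluorescence (RT-PCR plus capillary electrophoresis) in HepG2 cells bearing cis-promoter reporter units, 24 h exposure.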

[12] = ATG_PPRE_CIS: Attagene CIS-FACTORIAL HepG2 Assay for human Peroxisome Proliferator-activated Response Element (PPRE) (AID 2282958); conditions: HepG2 PPRE cis-element reporter, Attagene transcription factor profiling; actives raise or lower the signal
How it was run: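 In this cell-based multiplex, a PPRE cis element drives a reporter sequence in transiently transfected HepG2 cells. Following 24 h treatment, labeled cDNA amplicons are sized and quantified by capillary electrophoresis, with DMSO defining baseline.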

[13] = molecular target: Transcription factor Sp1 (Homo sapiens) (UniProt P08047); assay: ATG_Sp1_CIS: Attagene CIS-FACTORIAL HepG2 Assay for human Specificity Protein 1 (Sp1) (AID 2282961); conditions: HepG2 Sp1 cis-reporter transcription, actives raise or lower the signal
How it was run: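 Cells: HepG2, transiently transfected with cis-regulated multiplexed reporters. Exposure: 24 h. Detection: reporter transcripts amplified, fluorescently labeled, restriction-digested and sized by capillary electrophoresis. Analysis: bidirectional fit relative to DMSO.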

[14] = ATG_SREBP_CIS: Attagene CIS-FACTORIAL HepG2 Assay for human Sterol Regulatory Element Binding (SREBP) (AID 2282962); conditions: HepG2 Attagene cis-factorial SREBP reporter, mRNA; actives raise or lower the signal
How it was run: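 In this cis-format assay, HepG2 liver cells express reporters controlled by promoter elements responsive to native transcription factors. Exposure lasts 24 h; reporter mRNA fluorescence from capillary electrophoresis gives the signal, fitted bidirectionally against DMSO.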

[15] = molecular target: Signal transducer and activator of transcription 3 (Homo sapiens) (UniProt P40763); assay: ATG_STAT3_CIS: Attagene CIS-FACTORIAL HepG2 Assay for human Signal Transducer and Activator of Transcription 3 (STAT3) (AID 2282963); conditions: HepG2, Attagene cis-factorial STAT3 reporter transcription; actives raise or lower the signal
How it was run: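 Cis-factorial format: endogenous transcription factors in HepG2 drive transfected reporter units. After 24 h treatment, reporter RNA was reverse-transcribed, amplified, FAM-labelled and HpaI-digested before CE analysis; activity scored in both directions against DMSO.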

[16] = ATG_TA_CIS: Attagene CIS-FACTORIAL HepG2 Assay for human TA Basal Promoter (AID 2282964); conditions: HepG2 Attagene CIS-factorial TA basal promoter reporter; actives raise or lower the signal
How it was run: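 Background internal-marker endpoint from a 52-component HepG2 cis-reporter panel. Cells treated 24 h; reporter transcripts quantified via RT-PCR and CE fluorescence against DMSO baseline.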

[17] = molecular target: Heat shock factor protein 1 (Homo sapiens) (UniProt Q00613); assay: ATG_HSE_CIS: Attagene CIS-FACTORIAL HepG2 Assay for human Heat Shock Transcription Factor 1 (HSE) (AID 2282953); conditions: HepG2 HSE cis-reporter, Attagene RNA transcription; actives raise or lower the signal
How it was run: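 Liver-derived HepG2 cells carry transiently introduced multiple reporter units governed by cis promoters. Reporter RNA measured 24 h post-dose through reverse transcription, PCR amplification, fluorescent labelling and capillary electrophoresis, normalised to DMSO.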

[18] = ATG_Sox_CIS: Attagene CIS-FACTORIAL HepG2 Assay for human SRY-box transcription factor (SOX) (AID 2282960); conditions: HepG2 Attagene cis-factorial SOX reporter, mRNA; actives raise or lower the signal
How it was run: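 Measures mRNA induction of a SOX1-associated reporter in HepG2 after 24 h dosing. Fluorescently labelled RT-PCR fragments are separated by capillary electrophoresis, and gain or loss relative to DMSO control is fitted.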

[19] = ATG_RORE_CIS: Attagene CIS-FACTORIAL HepG2 Assay for human RAR-related Orphan Receptor Element (RORE) (AID 2282959); conditions: HepG2 Attagene cis-factorial RORE reporter, mRNA; actives raise or lower the signal
How it was run: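 Endogenous factor activity at a cis response element is read as reporter transcript levels in HepG2 cells, 24 h post-dose. Transcripts are quantified by RT-PCR with capillary electrophoresis, and data fitted in both directions against DMSO.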

Measured: AC50

Sequence of Heat shock factor protein 1 (Homo sapiens) (Q00613 whole entry, looked up): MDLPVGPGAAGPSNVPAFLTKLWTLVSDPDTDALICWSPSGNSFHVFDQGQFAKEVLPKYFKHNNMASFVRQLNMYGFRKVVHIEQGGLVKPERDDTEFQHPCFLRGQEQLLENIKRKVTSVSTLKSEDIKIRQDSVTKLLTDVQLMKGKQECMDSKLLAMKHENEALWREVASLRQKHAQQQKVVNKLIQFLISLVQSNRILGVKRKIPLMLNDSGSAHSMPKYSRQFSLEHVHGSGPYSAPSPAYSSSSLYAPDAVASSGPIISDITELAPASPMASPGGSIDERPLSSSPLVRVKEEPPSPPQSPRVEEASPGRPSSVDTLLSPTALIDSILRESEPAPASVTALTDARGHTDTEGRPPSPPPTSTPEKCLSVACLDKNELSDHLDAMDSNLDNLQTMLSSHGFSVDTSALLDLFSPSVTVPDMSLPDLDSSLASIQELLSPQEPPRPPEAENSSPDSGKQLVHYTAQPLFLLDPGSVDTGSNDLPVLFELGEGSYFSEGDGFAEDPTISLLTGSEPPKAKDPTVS
Sequence of Hepatocyte nuclear factor 6 (Homo sapiens) (Q9UBC0 whole entry, looked up, the tested form may be a part): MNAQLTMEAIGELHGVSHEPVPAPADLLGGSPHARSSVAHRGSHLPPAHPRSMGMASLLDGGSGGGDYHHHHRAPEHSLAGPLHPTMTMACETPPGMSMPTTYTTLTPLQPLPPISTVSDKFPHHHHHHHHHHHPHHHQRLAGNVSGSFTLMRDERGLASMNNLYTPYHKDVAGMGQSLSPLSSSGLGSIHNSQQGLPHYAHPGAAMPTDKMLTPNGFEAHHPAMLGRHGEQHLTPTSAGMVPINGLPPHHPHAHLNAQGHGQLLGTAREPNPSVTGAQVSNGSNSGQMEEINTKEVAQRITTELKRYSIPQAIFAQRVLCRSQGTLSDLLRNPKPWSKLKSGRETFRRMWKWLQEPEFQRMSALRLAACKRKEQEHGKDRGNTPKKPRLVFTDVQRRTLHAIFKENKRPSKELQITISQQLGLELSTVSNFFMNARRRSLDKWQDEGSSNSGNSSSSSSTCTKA
Sequence of Paired box protein Pax-6 (Homo sapiens) (P26367 whole entry, looked up): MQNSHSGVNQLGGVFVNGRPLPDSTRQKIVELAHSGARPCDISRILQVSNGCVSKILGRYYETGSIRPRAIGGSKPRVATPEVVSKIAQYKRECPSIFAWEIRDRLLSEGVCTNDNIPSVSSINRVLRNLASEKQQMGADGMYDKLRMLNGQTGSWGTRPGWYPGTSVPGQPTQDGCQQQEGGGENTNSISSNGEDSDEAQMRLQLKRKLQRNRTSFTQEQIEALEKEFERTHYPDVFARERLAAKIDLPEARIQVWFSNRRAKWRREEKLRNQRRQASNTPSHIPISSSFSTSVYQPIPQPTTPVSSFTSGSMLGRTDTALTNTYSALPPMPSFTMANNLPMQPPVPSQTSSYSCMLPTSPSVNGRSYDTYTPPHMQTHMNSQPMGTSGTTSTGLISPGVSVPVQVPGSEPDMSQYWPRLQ
Sequence of Hypoxia-inducible factor 1-alpha (Homo sapiens) (Q16665 whole entry, looked up): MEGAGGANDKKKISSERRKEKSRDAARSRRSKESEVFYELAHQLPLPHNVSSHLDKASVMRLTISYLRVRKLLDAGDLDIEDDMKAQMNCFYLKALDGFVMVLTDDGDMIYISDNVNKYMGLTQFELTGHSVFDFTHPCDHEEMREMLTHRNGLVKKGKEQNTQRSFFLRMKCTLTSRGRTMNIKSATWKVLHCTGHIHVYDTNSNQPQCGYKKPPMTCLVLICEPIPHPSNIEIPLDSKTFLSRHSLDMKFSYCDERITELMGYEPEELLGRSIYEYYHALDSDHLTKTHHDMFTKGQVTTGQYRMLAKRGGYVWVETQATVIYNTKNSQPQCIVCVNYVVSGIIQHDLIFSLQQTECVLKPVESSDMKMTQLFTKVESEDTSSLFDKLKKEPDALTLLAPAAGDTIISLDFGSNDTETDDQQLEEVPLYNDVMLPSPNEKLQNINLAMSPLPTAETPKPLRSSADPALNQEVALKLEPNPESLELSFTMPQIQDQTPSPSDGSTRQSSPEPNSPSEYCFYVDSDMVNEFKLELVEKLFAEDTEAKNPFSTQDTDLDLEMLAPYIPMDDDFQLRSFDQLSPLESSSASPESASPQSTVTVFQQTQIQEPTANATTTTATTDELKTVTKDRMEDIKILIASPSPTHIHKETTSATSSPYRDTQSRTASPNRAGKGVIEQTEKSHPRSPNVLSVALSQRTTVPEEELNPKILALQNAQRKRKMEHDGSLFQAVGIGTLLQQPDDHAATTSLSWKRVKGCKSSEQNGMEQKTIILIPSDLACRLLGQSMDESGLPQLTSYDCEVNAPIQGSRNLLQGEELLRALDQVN
Sequence of Signal transducer and activator of transcription 3 (Homo sapiens) (P40763 whole entry, looked up): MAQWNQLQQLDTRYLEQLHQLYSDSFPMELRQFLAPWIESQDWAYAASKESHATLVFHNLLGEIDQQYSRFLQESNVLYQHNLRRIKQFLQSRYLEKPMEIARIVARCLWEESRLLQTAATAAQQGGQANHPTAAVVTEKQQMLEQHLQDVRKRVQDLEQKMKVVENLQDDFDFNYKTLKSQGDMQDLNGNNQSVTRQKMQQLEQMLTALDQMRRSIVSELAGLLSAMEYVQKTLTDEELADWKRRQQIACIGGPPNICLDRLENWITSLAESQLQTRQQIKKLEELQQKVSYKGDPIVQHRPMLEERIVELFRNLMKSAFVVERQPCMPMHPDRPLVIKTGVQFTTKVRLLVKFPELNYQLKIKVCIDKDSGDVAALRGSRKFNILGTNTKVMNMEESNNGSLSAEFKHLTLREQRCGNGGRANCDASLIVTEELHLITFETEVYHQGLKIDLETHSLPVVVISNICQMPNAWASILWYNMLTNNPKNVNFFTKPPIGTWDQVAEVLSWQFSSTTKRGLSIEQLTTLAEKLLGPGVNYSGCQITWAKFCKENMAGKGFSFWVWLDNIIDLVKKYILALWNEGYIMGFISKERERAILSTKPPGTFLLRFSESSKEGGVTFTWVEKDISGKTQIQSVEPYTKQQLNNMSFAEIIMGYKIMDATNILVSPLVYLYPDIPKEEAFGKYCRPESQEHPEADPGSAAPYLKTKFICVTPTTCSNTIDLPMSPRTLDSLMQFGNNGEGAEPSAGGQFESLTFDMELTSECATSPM
Sequence of Transcription factor Sp1 (Homo sapiens) (P08047 whole entry, looked up): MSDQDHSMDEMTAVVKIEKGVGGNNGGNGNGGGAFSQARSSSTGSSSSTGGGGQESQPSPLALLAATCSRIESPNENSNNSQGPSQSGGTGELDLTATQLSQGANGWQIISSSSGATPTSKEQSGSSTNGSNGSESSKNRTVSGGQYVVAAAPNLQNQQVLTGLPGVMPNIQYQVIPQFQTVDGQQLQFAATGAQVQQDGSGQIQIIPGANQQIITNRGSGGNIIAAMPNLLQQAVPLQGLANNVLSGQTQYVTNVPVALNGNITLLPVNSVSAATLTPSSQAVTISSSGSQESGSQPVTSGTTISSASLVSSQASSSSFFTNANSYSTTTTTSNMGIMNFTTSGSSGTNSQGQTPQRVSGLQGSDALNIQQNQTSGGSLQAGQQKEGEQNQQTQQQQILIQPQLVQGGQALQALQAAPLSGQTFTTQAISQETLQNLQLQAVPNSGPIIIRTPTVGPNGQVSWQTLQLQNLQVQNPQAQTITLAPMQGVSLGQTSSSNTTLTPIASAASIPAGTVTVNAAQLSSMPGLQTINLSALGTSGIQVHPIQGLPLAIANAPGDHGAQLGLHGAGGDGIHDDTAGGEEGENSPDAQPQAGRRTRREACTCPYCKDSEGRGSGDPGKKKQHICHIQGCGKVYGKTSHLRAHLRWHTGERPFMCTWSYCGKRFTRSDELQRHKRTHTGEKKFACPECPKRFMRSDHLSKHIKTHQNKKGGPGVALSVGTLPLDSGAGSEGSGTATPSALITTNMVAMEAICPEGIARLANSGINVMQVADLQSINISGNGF

CC(C)COC(=O)c1ccccc1
inactive: [1] | [2] | [3] | [4] | [5] | [6] | [7] | [8] | [9] | [10] | [11] | [12] | [13] | [14] | [15] | [16]

C=C(C)C(=O)OCCC[Si](OC)(OC)OC
inactive: [1] | [2] | [3] | [4] | [5] | [6] | [7] | [17] | [8] | [10] | [11] | [12] | [18] | [13] | [14] | [15]

O=c1cc[nH]cc1
inactive: [1] | [2] | [3] | [4] | [5] | [6] | [7] | [17] | [9] | [10] | [12] | [19] | [18] | [13] | [14] | [16]
active: [11] 21 µM

O=Cc1ccccc1O
inactive: [1] | [2] | [3] | [4] | [5] | [6] | [7] | [8] | [9] | [10] | [12] | [18] | [14] | [15] | [16]
active: [11] 100 µM | [19] 76.3 µM

CC/C=C\CCOC(=O)C(C)C
inactive: [1] | [2] | [3] | [4] | [5] | [6] | [7] | [17] | [8] | [10] | [11] | [12] | [18] | [13] | [14] | [15]

CCCO
inactive: [1] | [2] | [3] | [4] | [5] | [6] | [7] | [17] | [8] | [10] | [12] | [19] | [18] | [13] | [14] | [15] | [16]
active: [11] 85.4 µM

CC1(C)[C@H](C=C(Cl)Cl)[C@H]1C(=O)OCc1cccc(Oc2ccccc2)c1
active: [11] 3.1 µM
inactive: [1] | [2] | [3] | [4] | [5] | [6] | [7] | [17] | [9] | [10] | [19] | [18] | [13] | [14] | [15] | [16]

c1ccc2scnc2c1
active: [11] 55.6 µM
inactive: [1] | [2] | [3] | [4] | [5] | [6] | [7] | [17] | [8] | [10] | [12] | [19] | [14] | [15] | [16]

O=C(O)c1cc2ccccc2cc1O
inactive: [1] | [2] | [3] | [4] | [5] | [6] | [7] | [8] | [9] | [10] | [19] | [18] | [13] | [14] | [15] | [16]
active: [11] 54.4 µM | [12] 52 µM

CC1(C)CC(=O)CC(C)(C)N1
active: [11] 36.2 µM
inactive: [1] | [2] | [3] | [4] | [5] | [6] | [7] | [17] | [8] | [10] | [12] | [19] | [13] | [14] | [16]

Cc1cccc(C)c1
active: [11] 34.4 µM
inactive: [1] | [2] | [3] | [4] | [5] | [6] | [17] | [8] | [9] | [10] | [12] | [19] | [18] | [13] | [14] | [15] | [16]

CCCCC(CC)COCCO (centres undefined)
inactive: [1] | [2] | [3] | [4] | [5] | [6] | [7] | [17] | [9] | [10] | [11] | [12] | [19] | [18] | [13] | [14] | [15] | [16]

CC/C(=C(\c1ccccc1)c1ccc(OCCN(C)C)cc1)c1ccccc1
active: [14] 5.24 µM and 3.71 µM
inactive: [1] | [2] | [3] | [4] | [5] | [6] | [7] | [17] | [8] | [10] | [12] | [19] | [18] | [13] | [14] | [16]

C=CC(=O)OCC(CO)(COC(=O)C=C)COC(=O)C=C
active: [3] 7.12 µM | [4] 122 µM | [17] 161 µM | [10] 11.9 µM | [12] 117 µM | [16] 100 µM
inactive: [1] | [2] | [5] | [6] | [7] | [11] | [19] | [18] | [13] | [14] | [15]

O=C1CCC(=O)N1
inactive: [1] | [2] | [3] | [4] | [5] | [7] | [17] | [8] | [10] | [11] | [12] | [19] | [18] | [14] | [15] | [16]
active: [6] 28.2 µM
